Experimental data as given in PubChem BioAssay (NCATS).
Results filed as inconclusive are left out. Unless noted, calls follow the shape of the dose curve; as a rule, active = well fitted curve in either direction with a large enough effect (not every such curve was filed as active); inconclusive = small, poorly fitted or top-dose-only effect, or another doubt; inactive = flat fitted curve, though single readings scatter.

Columns and labels:
[1] = AP1 Signaling Pathway (AID 357); conditions: ME-180 AP-1-bla reporter, EGF-induced, beta-lactamase ratio, 5 h; at 17.2 µM (top of the series) unless noted;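 also: ME-180 reporter cells stimulated with EGF at its EC50 level; % is scaled to controls: 0 for no effect and ±100 for the full control effect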
Summary of the method: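 Beta-lactamase reporter under AP-1 response element, ME-180 background. Stimulus: EC50 EGF. Compound exposure 5 h, 37 °C. Detection: CCF4, 2.5 h RT, 460/530 nm. Values: AC50 from titration.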

[2] = NFAT Signaling Pathway (AID 444); conditions: Jurkat NFAT-bla M1, carbachol, beta-lactamase ratio, 5 h; at 17.2 µM (top of the series) unless noted;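 also: carbachol stimulus at about its EC50 of 1 µM final; % is scaled to controls: 0 for no effect and ±100 for the full control effect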
Summary of the method: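 Jurkat cells with NFAT-driven β-lactamase reporter and co-expressed M1 receptor, stimulated with carbachol (final 1 uM, ~EC50), compound titration, 5 h at 37 °C. CCF4 loaded 1 h at RT; 460/530 nm ratio gave %activity and AC50.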

[3] = Stat Signaling Pathway (AID 446); conditions: ME-180 (cervical carcinoma) SIE beta-lactamase reporter, IL-6 stimulated, 5 h; at 17.2 µM (top of the series) unless noted;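 also: ME-180 cervical cancer cells given 40 pM IL-6 alongside compound; SIE-controlled beta-lactamase reporter measured as 460/530 nm FRET emission ratio; % is scaled to controls: 0 for no effect and ±100 for the full control effect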
Summary of the method: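 Emission at 460 and 530 nm (excitation 405 nm) reports SIE-controlled beta-lactamase in ME-180 cells. Cells received compound with 40 pM IL-6 for 5 hrs at 37 C; data scaled between 300 pM IL-6 and 125 nM JAK-inhibitor controls.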

[4] = biological target: Glucocorticoid receptor (Homo sapiens) (UniProt P04150); experiment: GR-GFP Redistribution (AID 450;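 active = compounds whose dose series gives a full or clear partial fitted curve of increased nuclear translocation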; also: potency is read from the fitted curve at half-maximal effect)
Sequence of Glucocorticoid receptor (Homo sapiens) (P04150 whole entry, looked up): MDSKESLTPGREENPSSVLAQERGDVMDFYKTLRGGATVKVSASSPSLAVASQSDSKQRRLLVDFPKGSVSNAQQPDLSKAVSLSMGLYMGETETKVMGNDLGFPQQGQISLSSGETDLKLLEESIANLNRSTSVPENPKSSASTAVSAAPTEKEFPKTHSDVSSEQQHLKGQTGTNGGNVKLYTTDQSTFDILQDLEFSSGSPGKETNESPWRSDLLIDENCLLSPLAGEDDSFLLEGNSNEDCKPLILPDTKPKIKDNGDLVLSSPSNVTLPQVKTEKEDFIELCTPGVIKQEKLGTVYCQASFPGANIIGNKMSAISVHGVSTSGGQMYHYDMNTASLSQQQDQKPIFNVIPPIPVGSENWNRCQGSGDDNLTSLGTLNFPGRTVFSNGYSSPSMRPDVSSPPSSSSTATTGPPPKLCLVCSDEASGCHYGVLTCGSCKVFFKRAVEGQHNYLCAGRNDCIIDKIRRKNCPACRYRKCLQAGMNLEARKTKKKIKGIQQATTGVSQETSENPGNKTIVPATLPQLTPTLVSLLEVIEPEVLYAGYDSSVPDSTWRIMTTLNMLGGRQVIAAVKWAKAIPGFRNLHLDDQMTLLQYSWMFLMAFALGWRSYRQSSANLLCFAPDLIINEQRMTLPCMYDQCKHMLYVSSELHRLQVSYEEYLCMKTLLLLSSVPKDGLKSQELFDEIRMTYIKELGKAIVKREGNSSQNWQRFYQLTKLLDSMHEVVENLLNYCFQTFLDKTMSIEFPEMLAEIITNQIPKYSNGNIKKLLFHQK

CCN(CC)CCN1C(=O)C(=O)/C(=C(/O)c2c(C)[nH]c(C(=O)OC)c2C)C1c1ccco1 (centres undefined)
inactive: activity change, negative = inhibition [1] 6.74% | activity change, negative = inhibition [2] -2.14% | activity, negative = inhibition [3] -0.9% | Potency [4] > 20.6 µM

O=C(Nc1ccccc1)c1cc(N2CCOCC2)nc2ccccc12
inactive: activity change, negative = inhibition [1] 2.4% | activity change, negative = inhibition [2] 13.1% | activity, negative = inhibition [3] 1.13% | Potency [4] > 20.6 µM

CC1CN(C2CCN(S(=O)(=O)c3ccccc3)CC2)CC(C)O1 (centres undefined)
inactive: activity change, negative = inhibition [1] 2.07% | activity change, negative = inhibition [2] -20.4% | activity, negative = inhibition [3] 2.46% | Potency [4] > 20.6 µM

COc1ccc(C2C=C(c3ccc(Cl)cc3)Nc3nc(NC(C)=O)nn32)cc1 (centres undefined)
inactive: activity change, negative = inhibition [1] -15.6% | activity change, negative = inhibition [2] -13.4% | activity, negative = inhibition [3] -9.52% | Potency [4] > 20.6 µM

C=CCn1c(SCC(=O)NC23CC4CC(CC(C4)C2)C3)nc(O)cc1=O
inactive: activity change, negative = inhibition [1] 8.04% | activity change, negative = inhibition [2] -3.75% | activity, negative = inhibition [3] -2.84% | Potency [4] > 20.6 µM

Cn1c(CSc2ncn[nH]2)nc2ccccc21
inactive: activity change, negative = inhibition [1] -5.65% | activity change, negative = inhibition [2] 3.91% | activity, negative = inhibition [3] 20.6% | Potency [4] > 20.6 µM

COC(=O)CSc1nnc(C)c(=O)[nH]1
inactive: activity change, negative = inhibition [1] 0.589% | activity change, negative = inhibition [2] 3.42% | activity, negative = inhibition [3] 5.67% | Potency [4] > 20.6 µM

Nc1ccc2[nH]ncc2c1
inactive: activity change, negative = inhibition [1] 5.98% | activity change, negative = inhibition [2] -1.96% | activity, negative = inhibition [3] -0.564% | Potency [4] > 20.6 µM

COC(=O)CN1C2(C#N)CCCCC2CC2CCCCC21C#N (centres undefined)
inactive: activity change, negative = inhibition [1] 2.79% | activity change, negative = inhibition [2] -12.3% | activity, negative = inhibition [3] 13% | Potency [4] > 20.6 µM

C=CCN(C(=O)CCC(=O)O)C1CC(=O)N(c2ccc(OC)cc2)C1=O (centres undefined)
inactive: activity change, negative = inhibition [1] 6.46% | activity change, negative = inhibition [2] -8.7% | activity, negative = inhibition [3] 5.71% | Potency [4] > 20.6 µM

O=S(=O)(c1ccc2ccccc2c1)N(CC(O)CN1CCOCC1)c1ccccc1 (centres undefined)
inactive: activity change, negative = inhibition [1] -11.7% | activity change, negative = inhibition [2] 4.35% | activity, negative = inhibition [3] -7.59% | Potency [4] > 20.6 µM

Cc1cc(COc2ccccc2OCCN2CCN(C)CC2)no1
inactive: activity change, negative = inhibition [1] 21.4% | activity change, negative = inhibition [2] -13.9% | activity, negative = inhibition [3] -0.578% | Potency [4] > 20.6 µM

CCCCc1c(C)nn(-c2nnc3c4ccccc4n(C)c3n2)c1C
inactive: activity change, negative = inhibition [1] -21.4% | activity change, negative = inhibition [2] -28.4% | activity, negative = inhibition [3] -8.34% | Potency [4] > 20.6 µM

COC(=O)C1C(=O)NCC1c1ccccc1 (centres undefined)
inactive: activity change, negative = inhibition [1] 9.38% | activity change, negative = inhibition [2] -1.78% | activity, negative = inhibition [3] 7.06% | Potency [4] > 20.6 µM

S=c1[nH]nc(-c2ccccc2)n1Cc1ccccc1
inactive: activity change, negative = inhibition [1] -4.69% | activity change, negative = inhibition [2] -11.2% | activity, negative = inhibition [3] 6.25% | Potency [4] > 20.6 µM

c1ccc(-n2ncc3c(N4CCCC4)ncnc32)cc1
inactive: activity change, negative = inhibition [1] -17.5% | activity change, negative = inhibition [2] 14.9% | activity, negative = inhibition [3] -6.73% | Potency [4] > 20.6 µM

CC(C)Cc1nc2n[nH]c(N)c2c2c1CCC2
inactive: activity change, negative = inhibition [1] 2.89% | activity change, negative = inhibition [2] 28.5% | activity, negative = inhibition [3] -5.62% | Potency [4] > 20.6 µM

CCn1c(SCC(=O)NC2CCCCC2C)nnc1-c1ccc(OC)cc1 (centres undefined)
inactive: activity change, negative = inhibition [1] -8.83% | activity change, negative = inhibition [2] 19.9% | activity, negative = inhibition [3] -7.61% | Potency [4] > 20.6 µM

O=C(c1coc(=O)c(Br)c1)N1CCOCC1
inactive: activity change, negative = inhibition [1] 6.25% | activity change, negative = inhibition [2] 21.3% | activity, negative = inhibition [3] 1.69% | Potency [4] > 20.6 µM

O=C(CC(c1ccco1)S(=O)(=O)c1ccccc1)c1ccc(F)cc1 (centres undefined)
inactive: activity change, negative = inhibition [1] -0.192% | activity change, negative = inhibition [2] -1.61% | activity, negative = inhibition [3] -7.8% | Potency [4] > 20.6 µM

CC1=CC=CN2CC(O)CN=C12 (centres undefined)
inactive: activity change, negative = inhibition [1] 3.58% | activity change, negative = inhibition [2] -0.121% | activity, negative = inhibition [3] 3.52% | Potency [4] > 20.6 µM

CCc1c(C(=O)O)[nH]c2ccc(Br)cc12
inactive: activity change, negative = inhibition [1] 8.39% | activity change, negative = inhibition [2] -22% | activity, negative = inhibition [3] -0.02% | Potency [4] > 20.6 µM

C/C(CC1(O)C(=O)N(Cc2ccccc2)c2ccccc21)=N\O (centres undefined)
inactive: activity change, negative = inhibition [1] 2.48% | activity change, negative = inhibition [2] 1.97% | activity, negative = inhibition [3] 3.88% | Potency [4] > 20.6 µM

COc1ccc(C(=O)Nc2nc(N)n(-c3ccccc3)n2)cc1OC
inactive: activity change, negative = inhibition [1] -0.0315% | activity change, negative = inhibition [2] -1.36% | activity, negative = inhibition [3] 1.75% | Potency [4] > 20.6 µM

CCOC(=O)NC(O)C(=O)c1cccs1 (centres undefined)
inactive: activity change, negative = inhibition [1] 11.6% | activity change, negative = inhibition [2] -1.46% | activity, negative = inhibition [3] 3.85% | Potency [4] > 20.6 µM

Cc1c(C)n(C(=O)CSc2nccn2C)c2ccccc12
inactive: activity change, negative = inhibition [1] 14.1% | activity change, negative = inhibition [2] -0.559% | activity, negative = inhibition [3] 0.828% | Potency [4] > 20.6 µM
